# High-throughput results from PubChem.
# Shown are actives, neighbours in structure and some others; about 3.8% of the full set was active somewhere.
# PAFAH1B3 inh = PAFAH1B3 enzyme inhibitors, primary screen, biochemical, fluorescence polarization, human. Platelet-activating factor acetylhydrolase IB subunit alpha1 (Homo sapiens), Q15102. recombinant PAFAH1B3, FP-rhodamine probe. inhibition, % at 3.39 µM. 0.28% of 340,000 active. AID 492972, 2010;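 active = inhibition above the screen-wide average of all tested compounds plus 3 SD, cut at about 25% in these data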;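 also: 0% = enzyme with DMSO only and 100% = wells lacking PAFAH1B3 protein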
# PAFAH1B2 inh = PAFAH1B2 enzyme inhibitors, primary screen, biochemical, fluorescence polarization, human; Platelet-activating factor acetylhydrolase IB subunit alpha2 (Homo sapiens), P68402; recombinant PAFAH1B2, FP-rhodamine activity probe; inhibition, % at 3.39 µM; 1.2% of 340,000 active;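 active = inhibition above the mean of all tested compounds plus 3 SD, cut at about 24% in these data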;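 also: 0% = enzyme with DMSO and 100% = wells lacking PAFAH1B2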
# Pemphigus Ab inh = inhibitors of pemphigus antibody binding to DSG3, primary screen, biochemical, bead-based, flow cytometry, scFv-GFP; Desmoglein-3 (Homo sapiens), P32926; 0.48% of 310,000 active; DSG3-coupled beads, scFv-anti-DSG3-GFP binding; active compounds read low; binding (percent of control), % at 10 µM;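 active = binding more than 3 SD below its plate's average and above zero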;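 also: hits lower antibody fragment binding to DSG3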
# Target sequence (P32926 whole entry, looked up, the tested form may be a part): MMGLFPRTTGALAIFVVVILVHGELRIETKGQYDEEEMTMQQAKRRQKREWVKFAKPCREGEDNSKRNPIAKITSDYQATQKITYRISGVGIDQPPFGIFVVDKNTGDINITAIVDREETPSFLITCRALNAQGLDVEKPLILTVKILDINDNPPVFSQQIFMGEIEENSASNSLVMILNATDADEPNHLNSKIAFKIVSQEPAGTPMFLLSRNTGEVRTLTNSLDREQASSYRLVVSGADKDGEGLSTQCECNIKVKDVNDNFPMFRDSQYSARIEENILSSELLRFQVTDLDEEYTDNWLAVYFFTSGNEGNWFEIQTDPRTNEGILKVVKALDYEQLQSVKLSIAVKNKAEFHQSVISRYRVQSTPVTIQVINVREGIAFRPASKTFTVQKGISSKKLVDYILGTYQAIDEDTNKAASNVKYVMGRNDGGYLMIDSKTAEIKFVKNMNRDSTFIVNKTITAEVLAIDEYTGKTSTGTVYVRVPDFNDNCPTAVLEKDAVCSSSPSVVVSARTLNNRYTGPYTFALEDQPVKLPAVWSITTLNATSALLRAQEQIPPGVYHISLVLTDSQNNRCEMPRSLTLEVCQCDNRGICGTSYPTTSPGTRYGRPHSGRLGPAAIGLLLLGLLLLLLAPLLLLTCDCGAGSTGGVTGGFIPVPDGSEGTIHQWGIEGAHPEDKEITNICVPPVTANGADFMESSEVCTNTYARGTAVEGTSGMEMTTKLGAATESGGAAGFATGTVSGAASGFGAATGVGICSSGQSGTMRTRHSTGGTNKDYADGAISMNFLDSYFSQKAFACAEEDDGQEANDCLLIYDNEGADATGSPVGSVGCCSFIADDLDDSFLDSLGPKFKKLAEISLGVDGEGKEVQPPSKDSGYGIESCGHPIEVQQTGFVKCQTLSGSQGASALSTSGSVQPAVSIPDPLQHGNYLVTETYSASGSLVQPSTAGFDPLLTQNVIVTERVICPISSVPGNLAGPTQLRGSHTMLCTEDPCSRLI
# pPAFAH inh = pPAFAH enzyme inhibitors, primary screen, biochemical, fluorescence polarization, human | 1.5% of 330,000 active | inhibition, % at 3.39 µM | recombinant pPAFAH, FP-rhodamine probe fluorescence polarization;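 active = inhibition above the mean inhibition across the screen plus 3 SD, cut at about 25% in these data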;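 also: inhibitors block binding of the rhodamine activity-based probe so polarization drops; 0% = enzyme with DMSO and 100% = wells lacking pPAFAH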
# PAFAH2 inh = PAFAH2 enzyme inhibitors, primary screen, biochemical, fluorescence polarization, human | Platelet-activating factor acetylhydrolase 2, cytoplasmic (Homo sapiens), Q99487 | recombinant PAFAH2, FP-rhodamine activity probe | inhibition, % at 3.39 µM | 0.99% of 340,000 active | AID 492956, 2010;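 active = inhibition above the mean over all tested compounds plus 3 SD, cut at about 30% in these data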;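 also: inhibitors block probe labeling of enzyme so polarization drops; 0% = enzyme with DMSO and 100% = wells lacking PAFAH2 protein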
# PfM18AAP inh = PfM18AAP inhibitors, malaria aminopeptidase, primary screen, biochemical, QFRET, recombinant enzyme; H-Glu-NHMec fluorogenic cleavage; inhibition, % at 7.35 µM; 1.2% of 290,000 active;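 active = inhibition above the campaign mean inhibition over all tested compounds plus 3 SD, cut at about 28% in these data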;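 also: 0% = plate median of test compound wells and 100% = 2 mM ZnCl2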
# Starred values were filed as active, the others as inactive; . = not tested or not shown.
SMILES,PAFAH1B3 inh,PAFAH1B2 inh,Pemphigus Ab inh,pPAFAH inh,PAFAH2 inh,PfM18AAP inh
Cc1ccc(SCCNC(=O)c2ccccc2)cc1,8.9,26.5*,98.2,2.5,7.9,-3.3
Cc1cccc(NS(=O)(=O)c2cc(C(=O)NCCC3=CCCCC3)ccc2Cl)c1,-3.0,25.2*,104.1,12.2,1.6,0.3
CCN1CCN(c2cc(N3CCN(C(=O)c4ccco4)CC3)c3c4c(onc24)-c2ccccc2C3=O)CC1,-2.6,1.4,85.4,27.3*,-18.9,22.0
COc1ccc(C2CC2/C(C)=N/OC(=O)c2cccs2)cc1 (stereo unspecified),4.1,-3.9,92.7,-0.4,-5.2,-0.8
Cc1nnc(NC(=O)c2ccc(-c3ccc(Cl)cc3)o2)s1,7.5,5.4,22.3*,2.4,-2.6,.
O=C(C1CCOCC1)N1CCCC(N2CCN(c3cccc(C(F)(F)F)c3)CC2)C1 (stereo unspecified),-2.7,0.3,98.2,0.1,-2.5,2.7
CC1CC(CN)CC(CO)C1 (stereo unspecified),6.9,-0.1,104.0,4.4,-1.2,1.5
O=C(COc1ccc(S(=O)(=O)NC2CCCCC2)cc1)NCCC1=CCCCC1,-1.8,2.1,.,27.6*,6.9,7.4
CN(C(=O)CCOc1ccccc1)c1c(N)n(Cc2ccccc2)c(=O)[nH]c1=O,7.8,0.0,63.4*,2.4,2.3,.
COc1cc(C(=O)OCC(=O)NCc2ccco2)cc(OC)c1OC,8.1,7.9,.,2.4,2.8,4.0
O=C1CCC(=O)N1c1ccccc1OS(=O)(=O)c1ccccc1,1.6,4.2,107.1,0.5,1.9,0.0
CCOc1ccc(NC(=O)CCSc2ccc(C)cc2)cc1,1.4,24.8*,103.7,5.9,2.8,-8.5
CCCCNC(=O)CCSc1ccc(C)cc1,3.6,13.4,98.4,2.4,-1.5,-0.1
Nc1ccc(O)cc1,.,.,.,37.6*,.,.
O=C(OCc1c(Cl)cccc1Cl)c1ccncc1,4.0,4.7,97.3,27.1*,-5.0,1.6
COc1cc(/C=C2\S/C(=N/S(=O)(=O)c3ccc(C)cc3)NC2=O)c([N+](=O)[O-])cc1OC,14.8,15.4,100.0,14.3,0.6,17.0
COc1cccc(C2C3=C(CCCC3=O)NC3=C2C(=O)c2ccccc23)c1 (stereo unspecified),.,.,.,7.9,.,-2.3
O=C(Cn1cnc2c(cnn2-c2ccccc2)c1=O)N1CCN(c2ccc(F)cc2)CC1,2.4,4.5,86.5*,2.2,3.2,-3.1
CCC(C)c1ccc(S(=O)(=O)N2CCN(S(=O)(=O)c3ccc(NC(C)=O)cc3)CC2)cc1 (stereo unspecified),-29.7,-12.7,.,-3.0,-17.0,-1.9
O=C(/C=C/c1ccc(S(=O)(=O)NCc2ccco2)cc1)NCc1ccccc1Cl,4.3,7.0,97.2,31.5*,-3.5,-7.3
CC(C)(C)c1ccc(OCC(=O)NNC(=O)Cc2cccs2)cc1,1.0,26.0*,105.4,5.6,5.9,-4.5
O=C(CCCN1C(=O)/C(=C/c2cccs2)SC1=S)Nc1cc([N+](=O)[O-])ccc1O,5.9,4.1,101.5,30.1*,27.4,0.3
Cc1cc(C)n(-c2ccc(C(=O)N3CCN(S(=O)(=O)c4ccc(OC(F)(F)F)cc4)CC3)cc2)n1,.,.,99.3,.,.,.
O=c1cc(-c2ccccc2)nc2c(Cl)cc(Cl)cn12,.,.,104.2,.,.,.
Cc1ccc(OCCNC(=O)c2ccccc2N)cc1,11.4,2.4,45.5*,-6.9,1.0,0.6
CC(C)Oc1ccc(S(=O)(=O)N2CCOCC2)cc1NC(=O)C1CCCCC1,7.7,6.5,101.5,0.2,0.7,.
Cc1cc(NC(=O)CSc2nnc(-c3c[nH]c4ccccc34)n2-c2ccc(F)cc2)no1,-3.7,2.0,14.2*,2.8,3.9,2.1
Cc1ccccc1NC(=O)Cc1nnc(SCC(=O)NC2CCCC2)n1C,-1.4,2.2,88.1*,0.9,0.9,-8.9
